Format in all cases: functional
Test [1] has as its system Plasmodium falciparum. The test can be described thus: GSK_TCMDC: Inhibition of Plasmodium falciparum 3D7 in whole red blood cells, using parasite LDH activity as an index of growth. Test compounds present at 2uM.
Test [2] has as its system Plasmodium falciparum. The test can be described thus: GSK_TCMDC: Inhibition of Plasmodium falciparum Dd2 in whole red blood cells, using parasite LDH activity as an index of growth. Test compounds present at 2uM.
The test system of another test is HepG2. Put plainly: GSK_TCMDC: Percent inhibition of human HepG2 cell line. Test compounds present at 10uM.

By Inhibition is commonly meant the percentage by which the read-out fell short of the control.

Consider `CCCCCCCNC(=O)NCC1CCCN(CCCCCNC(=O)/C=C/c2ccc(Cl)c(Cl)c2)C1` (stereo not drawn), for which the figures for the Inhibition in the test with Plasmodium falciparum [1], in the test with Plasmodium falciparum [2] and in the test with HepG2 were 86%, 7% and 98%, respectively.
With `O=C(/C=C/c1ccc(Cl)c(Cl)c1)NCCCCCN1CCC(NC(=O)Nc2ccc(C(F)(F)F)cc2)C1` (stereo not drawn), the Inhibition was found to be 100% in the test on Plasmodium falciparum [1], 6% in the test on Plasmodium falciparum [2] and 11% in the test on HepG2.
Turning to `O=C(Nc1cccc(C(F)(F)F)c1)c1cccc(S(=O)(=O)NC2CCCN(CC3CCCCC3)C2)c1.O=C(O)C(F)(F)F` (stereo not drawn), the Inhibition in the test on Plasmodium falciparum [1] is recorded as 97%; in the test with Plasmodium falciparum [2], 15%; in the test with HepG2, 18%.
For `COc1cc(NCC2(CNCc3cn(Cc4ccccc4)c4ccccc34)CCCCC2)nc2ccccc12.Cl`, the Inhibition in the test with Plasmodium falciparum [1] was found to be 95%; with Plasmodium falciparum [2], 12%; in the test with HepG2, 65%.
Taken in the same sequence, the figures for `CCCCn1c(-c2ccco2)nc2c(c(=O)c3ccccc3n2C)c1=O` were 87%, 64% and 11%.
Regarding `C=C(C)C1CC=C(CN2CCC(N3CCc4cc(NC(=O)c5cc(C)on5)ccc43)C2)CC1` (stereo not drawn), the Inhibition in the test with Plasmodium falciparum [1] came to 90%; in the test on Plasmodium falciparum [2], 95%; in the test on HepG2, 26%.
With `Cc1cccc2nc(-c3ccc(-c4cccc(CNCCc5ccncc5)c4)s3)[nH]c12.O=C(O)C(F)(F)F`, the Inhibition in the test on Plasmodium falciparum [1] is on record as 100%; with Plasmodium falciparum [2] it was 89%; in the test on HepG2 it was 11%.
Consider `CC(=O)N(Cc1ccc(CC(C)NCCc2cccc(Cl)c2)cc1)Cc1ccc(CC(C)NCCc2cccc(Cl)c2)cc1` (stereo not drawn), for which the Inhibition with Plasmodium falciparum [1] turned out to be 100%; in the test with Plasmodium falciparum [2], 94%; with HepG2, 98%.
As for `N#Cc1ccc(-c2nc3c(N4CCCC4)cccc3n2CCNCc2ccccc2)cc1.O=C(O)C(F)(F)F`, the Inhibition in the test on Plasmodium falciparum [1] turned out to be 100%; in the test on Plasmodium falciparum [2], 99%; in the test on HepG2, 2%.
With `Cc1nc2nc(N)nc(N)c2c(C)c1Cc1ccc(Cl)cc1.Cl`, the Inhibition is reported as 94% in the test with Plasmodium falciparum [1], 22% in the test with Plasmodium falciparum [2] and 62% in the test on HepG2.
For the molecule `COc1cccc(CNC(=O)NC2CCN(c3ccnc(Nc4cc(OC)c(OC)c(OC)c4)n3)C2)c1` (stereo not drawn), the results for the Inhibition with Plasmodium falciparum [1], with Plasmodium falciparum [2] and with HepG2 were 93%, 84% and 15%, respectively.
Taken in the same sequence, the figures for `Cc1nnsc1C(=O)Nc1cccc(-c2ccc(-c3nc4cc(F)ccc4[nH]3)s2)c1` were 89%, 22% and 62%.
For `Cc1[nH]c(C)c(-c2ccc(Br)cc2)c(=O)c1Cl`, the Inhibition with Plasmodium falciparum [1] was found to be 94%; in the test with Plasmodium falciparum [2], 77%; in the test on HepG2, 22%.
On the same counts, the results for `CN1CCN(c2nsc3ccc(-c4ccc(NC(=O)Nc5cc(C(F)(F)F)ccc5F)cc4)cc23)CC1.O=C(O)C(F)(F)F` are 99%, 64% and 100%.
Taken in the same sequence, the figures for `Cl.OC(c1cccc(OCc2ccccc2)c1)C1CN(CCc2ccccc2)CCC1(O)c1ccccc1` (stereo not drawn) were 98%, 98% and 7%.
For the molecule `O=S(=O)(Nc1cccc(CCN2CCC(N3CCCCC3)CC2)c1)c1ccccc1C(F)(F)F`, the results for the Inhibition with Plasmodium falciparum [1], in the test with Plasmodium falciparum [2] and in the test on HepG2 were 82%, 32% and 21%, respectively.
With `COc1ccccc1CNc1ccnc(NCCc2cccc(C(F)(F)F)c2)n1`, the figures for the Inhibition with Plasmodium falciparum [1], with Plasmodium falciparum [2] and in the test with HepG2 were 93%, 68% and 39%, respectively.
As for `Nc1ncc(-c2ccc3nccc(-c4ccncc4)c3c2)cc1S(=O)(=O)N1CCOCC1`, the results for the Inhibition with Plasmodium falciparum [1], in the test with Plasmodium falciparum [2] and in the test with HepG2 were 100%, 99% and 39%, respectively.
As to `COc1cc(Cc2cnc(NCCN3CCNCC3)nc2N)ccc1OCc1ccc(C(F)(F)F)cc1`, the Inhibition in the test on Plasmodium falciparum [1] was determined as 98%; in the test on Plasmodium falciparum [2], 4%; with HepG2, 12%.
Turning to `Cc1ccc(Cn2ncc(N3CCCNCC3)c(Cl)c2=O)cc1NC(=O)Nc1ccc(-c2ccccc2)cc1`, the Inhibition in the test on Plasmodium falciparum [1] is 100%; with Plasmodium falciparum [2], 38%; in the test on HepG2 it was 55%.
For `COc1ccccc1NC(=S)N/N=C/c1ccc(O)cc1O`, the Inhibition in the test with Plasmodium falciparum [1] came to 89%; in the test with Plasmodium falciparum [2], 80%; with HepG2, 35%.
On the same counts, the results for `O=C(Nc1ccccc1)Nc1cccc(-c2nn3c(OCCN4CCCC4)cccc3c2-c2ccncc2)c1` are 100%, 98% and 30%.
Regarding `Br.CCOCc1cn(CC(=O)c2ccc(-c3ccccc3)cc2)c(C)nc1=N`, the Inhibition in the test with Plasmodium falciparum [1] was determined as 93%; in the test with Plasmodium falciparum [2], 72%; with HepG2, 13%.
Taken in the same sequence, the figures for `Cc1ccc(CN2CCN(c3cc4c(cc3Cl)CCN4C(=O)Cc3ccc(NC(=O)c4ccc(C(F)(F)F)cc4)cc3)CC2)cc1` were 88%, 0% and 15%.
For `NC(=O)c1ccc(NCC(=O)Nc2cccc(-c3cccc(-c4nc5cc(C(F)(F)F)ccc5[nH]4)c3)c2)cc1`, the Inhibition came to 99% in the test on Plasmodium falciparum [1], 41% with Plasmodium falciparum [2] and 32% in the test with HepG2.
`CC(C)COc1ccc(Cl)cc1Cc1ccc(-c2nc3ccc(F)c(F)c3[nH]2)o1`: the Inhibition with Plasmodium falciparum [1] is recorded as 94%; in the test with Plasmodium falciparum [2] it was 85%; in the test with HepG2, 26%.
For `CNC(=O)c1cc(S(=O)(=O)Nc2ccc(OC)cc2)cs1`, the Inhibition in the test on Plasmodium falciparum [1] is reported as 95%; with Plasmodium falciparum [2] it was 48%; in the test on HepG2 it was 11%.
In the case of `NCCCN(Cc1ccc(Cl)c(Cl)c1)C(=O)Nc1ccc(Cl)c(Cl)c1`, the values for the Inhibition in the test on Plasmodium falciparum [1], with Plasmodium falciparum [2] and in the test on HepG2 were 93%, 41% and 100%, respectively.
On the same counts, the results for `CN1CCN(Cc2cc3cc(NC(=O)/C=C/c4ccc(Cl)cc4)ccc3s2)CC1.Cl` are 100%, 20% and 51%.
As for `Cc1cccc2nc(-c3ccc(-c4cccc(CNCc5ccccc5)c4)s3)[nH]c12.O=C(O)C(F)(F)F`, the Inhibition in the test on Plasmodium falciparum [1] is reported as 99%; with Plasmodium falciparum [2] it was 50%; in the test with HepG2 it was 3%.
Consider `CCCCCCN1CCC(NCc2cccc3ccccc23)CC1.O=C(O)C(F)(F)F`, for which the Inhibition in the test on Plasmodium falciparum [1] worked out at 95%; in the test on Plasmodium falciparum [2] it was 12%; in the test with HepG2 it was 21%.

Source of the values: ChEMBL document CHEMBL1157539, “Thousands of chemical starting points for antimalarial lead identification” (Nature, 2010).
